The values below come from PubChem BioAssay (NCI).

The structures appear in SMILES notation. The panel holds about 83,000 compounds, 20% with a hit somewhere; the sample as a whole holds those more often.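 Compound tested at a single concentration for 48 hours in 96-well plates; a percent growth value below 10 was scored as active.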 Unmarked numbers belong to inactive results. Calls of active or inactive are those of the source.

The test system of one test is HS 578T breast. Put plainly: NCI-60 one-dose screen, 48 h (100 = growth as untreated, 0 = no growth, -100 = all killed). The note with it: 10 µM.
For the molecule `CCCOCC(O)CNCCN` (stereo not given), the growth is 112%.

As to `CCCC(C)c1ccc(OCCCCCCN2CCNCC2)cc1` (stereo not given), the growth was 68.1%.

For the molecule `Cc1cc(C(C)(C)CC(C)(C)C)ccc1OCCOCC[N+](C)(C)Cc1ccccc1`, the growth is -9.66% (active).

Turning to `CC(C)c1[nH]nc2c(NCc3ccc(-c4ccccn4)cc3)nc(SCCN)nc12`, the growth is 11.1%.

On to `CC(=O)c1c(O)cc2c3c1OC(C)(C)C1CCC(C)(CC31)O2` (stereo not given), for which the growth is 115%.

As for `CN(C)CCCN1c2ccccc2Sc2ccc(C(F)(F)F)cc21`, the growth was 27%.

As for `CNC(=O)c1cc(Oc2ccc(NC(=O)Nc3ccc(Cl)c(OC4CCCCC4)c3)c(F)c2)ccn1`, the growth was 66%.

On to `O=C(Nc1cccc(F)c1)Nc1cccc(Cl)c1`, for which the growth is 97.3%.

In the case of `CCN(CC)CC(O)CNc1ccnc2cc(Cl)c(Cl)cc12` (stereo not given), the growth is 103%.

On to `CCCCCCOc1ccc(/C=C/C(=O)c2ccc(B(O)O)cc2)cc1`, for which the growth is 60.3%.

As for `CC1(C)CC(OCCCC[P+](c2ccccc2)(c2ccccc2)c2ccccc2)CC(C)(C)N1O`, the growth was -10.5% (active).

For `Fc1cc(-c2ncc(-c3cc(F)c(F)c(F)c3)c(NC3CCCCCC3)n2)cc(F)c1F`, the growth was 102%.

With `COc1c(C)c(C)c(OC)c2c1[nH]c(=O)c1c3cccnc3cn21`, the growth is 99.5%.

Take `CC1(C)CCc2cc(-c3ccn(S(=O)(=O)c4ccc(Cl)cc4)n3)ccc2O1`: the growth is 99.5%.

As to `O=C(NC1CCCC1)c1ccc(N2CCC(NCc3cccc(C(F)(F)F)c3)CC2)cc1`, the growth is 96.1%.

In the case of `CC1=CC2OC34COC3CC(OC(=O)C(F)(F)F)C4(C)C2(C)CC1` (stereo not given), the growth was 97.7%.

With `CCCCOCCOCCOCc1cc2c(cc1Br)OCO2`, the growth was 108%.

Consider `CCCCCCCCCCN=C(c1ccc(N(C)C)cc1)c1ccc(N(C)C)cc1`, for which the growth is 26.7%.

As for `COc1cccc2c1C(=O)c1c(O)c3c(c(O)c1C2=O)C[C@@](O)(C(=O)COC(=O)c1cccnc1)C[C@@H]3OC1CC(N)C(O)C(C)O1` (stereo not given in full), the growth is -12.8% (active).

Turning to `COc1ccc(/C(=C/c2cc(OC)c(OC)cc2[N+](=O)[O-])C(=O)O)cc1`, the growth is 114%.

For `Nc1ccccc1NC(=O)CCCCCCC(=O)Nc1ccc2c(c1)/C(=C/c1ccc[nH]1)C(=O)N2`, the growth was 27.5%.

On to `CCOC(=O)c1c(C)n(-c2ccc(Cl)cc2)c2ccc(OC(=O)/C=C/c3ccccc3)cc12`, for which the growth is 82.6%.

As for `Cc1nnc2c3nnc(-c4ccc(Cl)cc4)n3c3ccccc3n12`, the growth was 97.9%.

In the case of `CCOc1ccc2c(c1)CC[C@@H]1[C@@H]2CC[C@]2(C)[C@@H](O)[C@@H](O)C[C@@H]12`, the growth was 113%.

Take `COC(=O)[C@]12CC[C@@H](C)[C@H](C)[C@@H]1C1=CC[C@@H]3[C@@]4(C)CC(=O)[C@H](O)[C@@](C)(CO)[C@@H]4C(=O)C[C@@]3(C)[C@]1(C)CC2`: the growth is -1.78% (active).

Take `CCCCn1c(=O)[nH]c2c(c1=O)C(c1ccc(Cl)cc1)c1c([nH]c(=O)n(CCCC)c1=O)N2`: the growth was 106%.

In the case of `CCC(CCNc1cc(OC)cc2cccnc12)CN1C(=O)c2ccccc2C1=O` (stereo not given), the growth was 177%.

For the molecule `COc1ccc(C(=O)c2sc3nc(-c4cccs4)ccc3c2N)cc1OC`, the growth was 50.4%.

In the case of `O=C/C=C/c1ccc([N+](=O)[O-])cc1Cl`, the growth is 108%.

`C/C(=N\NC(=O)c1sc(=S)n(C)c1N)c1cc2ccccc2o1`: the growth was 61.6%.

For `Cc1ccc(-c2cc(C(=O)Nc3ccc(S(=O)(=O)N4CCCCC4)cc3)[nH]n2)c(O)c1`, the growth is 79.4%.

As for `CC(=O)OC1Oc2ccccc2-c2oc(=O)c(-c3ccc(F)cc3)cc21` (stereo not given), the growth was -26.6% (active).

Regarding `COc1ccc(Nc2nc(NCc3ccccc3)c3ccccc3n2)cc1`, the growth is -3.28% (active).

As to `CCOC(=O)c1c(O)c2cc(-c3ccccc3)nc(OCC)c2c(=O)n1C`, the growth is 93%.

With `COc1ccc(-c2nnc(SCC(=O)c3ccccc3)o2)cc1`, the growth is 103%.

Consider `CC(=O)Oc1c(C)c(C)c2c(c1C)CCC(C)(CC(=O)OCCCCCCCCCCC[P+](c1ccccc1)(c1ccccc1)c1ccccc1)O2` (stereo not given), for which the growth is -35.2% (active).

For `Cc1ccccc1[P+](Cc1ccccc1)(c1ccccc1)c1ccccc1`, the growth is 54.4%.

The subject of the next test is NCI/ADR-RES ovarian. The test is described as above. The note with it: 10 µM.
As for `CCCOCC(O)CNCCN` (stereo not given), the growth was 123%.

Consider `CCCC(C)c1ccc(OCCCCCCN2CCNCC2)cc1` (stereo not given), for which the growth was 54.3%.

For `Nc1cc(O)cc(O)c1`, the growth was 99.7%.

On to `Cc1cc(C(C)(C)CC(C)(C)C)ccc1OCCOCC[N+](C)(C)Cc1ccccc1`, for which the growth was 103%.

With `CC(C)c1[nH]nc2c(NCc3ccc(-c4ccccn4)cc3)nc(SCCN)nc12`, the growth was 48%.

`CC(=O)c1c(O)cc2c3c1OC(C)(C)C1CCC(C)(CC31)O2` (stereo not given): the growth was 89.6%.

As to `CN(C)CCCN1c2ccccc2Sc2ccc(C(F)(F)F)cc21`, the growth is 10.4%.

As for `CNC(=O)c1cc(Oc2ccc(NC(=O)Nc3ccc(Cl)c(OC4CCCCC4)c3)c(F)c2)ccn1`, the growth is 47.6%.

`O=C(Nc1cccc(F)c1)Nc1cccc(Cl)c1`: the growth is 89.1%.

With `CCN(CC)CC(O)CNc1ccnc2cc(Cl)c(Cl)cc12` (stereo not given), the growth was 87.1%.

As to `CCCCCCOc1ccc(/C=C/C(=O)c2ccc(B(O)O)cc2)cc1`, the growth is 77.4%.

In the case of `CC1(C)CC(OCCCC[P+](c2ccccc2)(c2ccccc2)c2ccccc2)CC(C)(C)N1O`, the growth was 55.2%.

Consider `Fc1cc(-c2ncc(-c3cc(F)c(F)c(F)c3)c(NC3CCCCCC3)n2)cc(F)c1F`, for which the growth was 106%.

Take `COc1c(C)c(C)c(OC)c2c1[nH]c(=O)c1c3cccnc3cn21`: the growth was 110%.

For the molecule `CC1(C)CCc2cc(-c3ccn(S(=O)(=O)c4ccc(Cl)cc4)n3)ccc2O1`, the growth is 69.3%.

Regarding `O=C(NC1CCCC1)c1ccc(N2CCC(NCc3cccc(C(F)(F)F)c3)CC2)cc1`, the growth is 88.3%.

Take `CC1=CC2OC34COC3CC(OC(=O)C(F)(F)F)C4(C)C2(C)CC1` (stereo not given): the growth is 105%.

On to `CCCCOCCOCCOCc1cc2c(cc1Br)OCO2`, for which the growth is 111%.

`CCCCCCCCCCN=C(c1ccc(N(C)C)cc1)c1ccc(N(C)C)cc1`: the growth was -3.13% (active).

In the case of `COc1cccc2c1C(=O)c1c(O)c3c(c(O)c1C2=O)C[C@@](O)(C(=O)COC(=O)c1cccnc1)C[C@@H]3OC1CC(N)C(O)C(C)O1` (stereo not given in full), the growth is 57%.

On to `COc1ccc(/C(=C/c2cc(OC)c(OC)cc2[N+](=O)[O-])C(=O)O)cc1`, for which the growth is 110%.

Consider `Nc1ccccc1NC(=O)CCCCCCC(=O)Nc1ccc2c(c1)/C(=C/c1ccc[nH]1)C(=O)N2`, for which the growth was 93.1%.

In the case of `CCOC(=O)c1c(C)n(-c2ccc(Cl)cc2)c2ccc(OC(=O)/C=C/c3ccccc3)cc12`, the growth is 61.7%.

On to `Cc1nnc2c3nnc(-c4ccc(Cl)cc4)n3c3ccccc3n12`, for which the growth is 107%.

Turning to `CCOc1ccc2c(c1)CC[C@@H]1[C@@H]2CC[C@]2(C)[C@@H](O)[C@@H](O)C[C@@H]12`, the growth is 107%.

Consider `COC(=O)[C@]12CC[C@@H](C)[C@H](C)[C@@H]1C1=CC[C@@H]3[C@@]4(C)CC(=O)[C@H](O)[C@@](C)(CO)[C@@H]4C(=O)C[C@@]3(C)[C@]1(C)CC2`, for which the growth was -24.3% (active).

`CCCCn1c(=O)[nH]c2c(c1=O)C(c1ccc(Cl)cc1)c1c([nH]c(=O)n(CCCC)c1=O)N2`: the growth is 98.6%.

As to `CCC(CCNc1cc(OC)cc2cccnc12)CN1C(=O)c2ccccc2C1=O` (stereo not given), the growth is 89.9%.

For the molecule `COc1ccc(C(=O)c2sc3nc(-c4cccs4)ccc3c2N)cc1OC`, the growth was 37.8%.

Turning to `O=C/C=C/c1ccc([N+](=O)[O-])cc1Cl`, the growth was 101%.

Consider `C/C(=N\NC(=O)c1sc(=S)n(C)c1N)c1cc2ccccc2o1`, for which the growth was 49.1%.

With `Cc1ccc(-c2cc(C(=O)Nc3ccc(S(=O)(=O)N4CCCCC4)cc3)[nH]n2)c(O)c1`, the growth was 59.9%.

As to `CC(=O)OC1Oc2ccccc2-c2oc(=O)c(-c3ccc(F)cc3)cc21` (stereo not given), the growth is 96.4%.

`COc1ccc(Nc2nc(NCc3ccccc3)c3ccccc3n2)cc1`: the growth is 39.7%.

In the case of `CCOC(=O)c1c(O)c2cc(-c3ccccc3)nc(OCC)c2c(=O)n1C`, the growth was 82.2%.

Regarding `COc1ccc(-c2nnc(SCC(=O)c3ccccc3)o2)cc1`, the growth was 91.9%.

Consider `CC(=O)Oc1c(C)c(C)c2c(c1C)CCC(C)(CC(=O)OCCCCCCCCCCC[P+](c1ccccc1)(c1ccccc1)c1ccccc1)O2` (stereo not given), for which the growth is -42.5% (active).

For `Cc1ccccc1[P+](Cc1ccccc1)(c1ccccc1)c1ccccc1`, the growth was 104%.
